Measurements published in PubChem BioAssay AID1159580 (chemical genetic matrix, 2015).
Among all 5,500 compounds or so, about 2,000 (36%) were called active. Another 18% or so got no clear call; they are omitted. No stated cut-off is given here; in the data, active means normalized growth mostly below about 0.91 (no sharp cut-off); inconclusive means no clear call, values can overlap the other calls; inactive means mostly above about 0.92. The list shows a part of the results.

Experiment: chemical genetic growth profiling, strain panel (AID 1159580);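 further: tested at 20 µM; growth read once vehicle control cultures reached saturation at 30 °C; 1 = growth at the plate median or of vehicle wells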
Settings: S. cerevisiae deletion strains, growth OD
[1] = locus YAL013W, strain DEP1, stronger effect = lower value
[2] = locus YAL040C, strain CLN3, stronger effect = lower value
[3] = locus YCL061C, strain MRC1 (second series), stronger effect = lower value
[4] = locus YDR363W, strain ESC2, stronger effect = lower value
[5] = locus YER002W, strain NOP16, stronger effect = lower value
[6] = locus YNL153C, strain GIM3, stronger effect = lower value
[7] = locus YNL175C, strain NOP13, stronger effect = lower value
[8] = locus YNL197C, strain WHI3, stronger effect = lower value
[9] = locus YNL224C, strain SQS1, stronger effect = lower value
[10] = locus YOR083W, strain WHI5 (second series), stronger effect = lower value
[11] = locus YPL241C, strain CIN2, stronger effect = lower value
[12] = locus YAR019C, strain CDC15, stronger effect = lower value
[13] = locus YBL105C, strain PKC1, stronger effect = lower value
[14] = locus YBR135W, strain CKS1, stronger effect = lower value
[15] = locus YBR136W, strain MEC1, stronger effect = lower value
[16] = locus YBR160W, strain CDC28, stronger effect = lower value
[17] = locus YDL017W, strain CDC7, stronger effect = lower value
[18] = locus YDL028C, strain MPS1, stronger effect = lower value
[19] = locus YDL101C, strain DUN1, stronger effect = lower value
[20] = locus YDL108W, strain KIN28, stronger effect = lower value
[21] = locus YDL132W, strain cdc53, stronger effect = lower value
[22] = locus YDL214C, strain PRR2, stronger effect = lower value
[23] = locus YDR052C, strain DBF4, stronger effect = lower value
[24] = locus YDR054C, strain cdc34, stronger effect = lower value
[25] = locus YDR226W, strain ADK1, stronger effect = lower value
[26] = locus YDR477W, strain SNF1, stronger effect = lower value
[27] = locus YER123W, strain YCK3, stronger effect = lower value
[28] = locus YER133W, strain GLC7, stronger effect = lower value
[29] = locus YFL009W, strain cdc4, stronger effect = lower value
[30] = locus YFL029C, strain CAK1, stronger effect = lower value
[31] = locus YFR003C, strain YPI1, stronger effect = lower value
[32] = locus YFR019W, strain FAB1, stronger effect = lower value
[33] = locus YFR028C, strain CDC14, stronger effect = lower value
[34] = locus YGR040W, strain KSS1, stronger effect = lower value
[35] = locus YGR052W, strain FMP48, stronger effect = lower value
[36] = locus YGR092W, strain DBF2, stronger effect = lower value
[37] = locus YHR030C, strain SLT2, stronger effect = lower value
[38] = locus YHR079C, strain IRE1, stronger effect = lower value
[39] = locus YHR082C, strain KSP1, stronger effect = lower value
[40] = locus YHR205W, strain SCH9, stronger effect = lower value
[41] = locus YIL147C, strain SLN1, stronger effect = lower value
[42] = locus YJL095W, strain BCK1, stronger effect = lower value
[43] = locus YJL128C, strain PBS2, stronger effect = lower value
[44] = locus YJL157C, strain FAR1, stronger effect = lower value
[45] = locus YJR016C, strain ILV3, stronger effect = lower value
[46] = locus YJR066W, strain TOR1 (second series), stronger effect = lower value
[47] = locus YJR066W, strain TOR1, stronger effect = lower value
[48] = locus YKL048C, strain ELM1, stronger effect = lower value
[49] = locus YKL067W, strain YNK1, stronger effect = lower value
[50] = locus YKL101W, strain HSL1, stronger effect = lower value
[51] = locus YKL193C, strain SDS22, stronger effect = lower value
[52] = locus YKL203C, strain TOR2, stronger effect = lower value
[53] = locus YLR113W, strain HOG1, stronger effect = lower value
[54] = locus YLR133W, strain CKI1, stronger effect = lower value
[55] = locus YLR403W, strain SFP1, stronger effect = lower value
[56] = locus YML070W, strain DAK1, stronger effect = lower value
[57] = locus YMR001C, strain CDC5, stronger effect = lower value
[58] = locus YMR205C, strain PFK2 (second series), stronger effect = lower value
[59] = locus YMR277W, strain FCP1, stronger effect = lower value
[60] = locus YNL006W, strain LST8, stronger effect = lower value
[61] = locus YNL020C, strain ARK1, stronger effect = lower value
[62] = locus YNL161W, strain CBK1, stronger effect = lower value
[63] = locus YNL183C, strain NPR1, stronger effect = lower value
[64] = locus YNL207W, strain RIO2, stronger effect = lower value
[65] = locus YNL222W, strain SSU72, stronger effect = lower value
[66] = locus YNL307C, strain MCK1 (second series), stronger effect = lower value
[67] = locus YOL078W, strain AVO1, stronger effect = lower value
[68] = locus YOL136C, strain PFK27, stronger effect = lower value
[69] = locus YOR061W, strain CKA2, stronger effect = lower value
[70] = locus YOR119C, strain RIO1, stronger effect = lower value
[71] = locus YOR231W, strain MKK1, stronger effect = lower value
[72] = locus YOR329C, strain SCD5, stronger effect = lower value
[73] = locus YPL031C, strain PHO85, stronger effect = lower value
[74] = locus YPL153C, strain RAD53, stronger effect = lower value
[75] = locus YPL204W, strain HRR25, stronger effect = lower value
[76] = locus YPL209C, strain IPL1, stronger effect = lower value
[77] = locus YPL256C, strain CLN2, stronger effect = lower value
[78] = locus YPR025C, strain CCL1, stronger effect = lower value
[79] = locus YPR106W, strain ISR1, stronger effect = lower value
[80] = locus YPR111W, strain DBF20, stronger effect = lower value
[81] = strain NNK1, stronger effect = lower value
[82] = strain TSCII, stronger effect = lower value

Measured: normalized growth

CN=C(N)NCCC[C@H](N)C(=O)O
inactive: [1] 1.02 | [2] 0.993 | [3] 1.03 | [4] 1.04 | [5] 0.992 | locus YMR263W, strain SAP30, stronger effect = lower value 0.99 | [6] 1.02 | [7] 1.01 | [8] 1.01 | [9] 1.01 | [10] 1.01 | [11] 1

COc1cccc2c1[C@@H]1CN(CCCCn3c(=O)[nH]c4c(sc5ncc(-c6ccccc6)nc54)c3=O)C[C@@H]1CO2
active: locus YPL055C, strain LGE1, stronger effect = lower value 0.781
inactive: [1] 0.921 | [2] 0.969 | [3] 0.962 | locus YDR150W, strain NUM1, stronger effect = lower value 1.01 | [4] 0.963 | [5] 1.01 | locus YNL128W, strain TEP1, stronger effect = lower value 1.02 | [6] 0.929 | [7] 1.03 | [8] 1 | [9] 1 | [10] 0.93 | [11] 0.984

Cc1nc(C(F)(F)F)ccc1-c1nnc(SC(=O)c2ccc(Cl)cc2)o1
active: [12] 0.875 | [13] 0.883 | [14] 0.884 | [15] 0.888 | [16] 0.878 | [17] 0.882 | [18] 0.884 | [19] 0.866 | [20] 0.882 | [21] 0.877 | [22] 0.648 | [23] 0.886 | [24] 0.857 | [25] 0.867 | [27] 0.49 | [29] 0.868 | [30] 0.872 | [31] 0.879 | [33] 0.881 | [37] 0.358 | [38] 0.442 | [39] 0.617 | [40] 0.348 | [41] 0.885 | [43] 0.747 | [45] 0.87 | [46] 0.393 | [48] 0.785 | [49] 0.641 | [50] 0.639 | [51] 0.874 | [53] 0.229 | [54] 0.684 | [56] 0.604 | [57] 0.875 | [58] 0.682 | [59] 0.876 | [60] 0.888 | [61] 0.655 | [62] 0.865 | [63] 0.566 | [64] 0.874 | [65] 0.877 | [66] 0.589 | [67] 0.874 | [68] 0.604 | [69] 0.644 | [71] 0.454 | [72] 0.877 | [76] 0.877 | [77] 0.334 | [78] 0.877 | [79] 0.833 | [80] 0.803 | [81] 0.786 | [82] 0.865
inactive: [26] 0.82 | [28] 0.792 | [32] 0.81 | [34] 0.831 | [35] 0.638 | [36] 0.568 | [42] 0.532 | [44] 0.764 | [47] 0.631 | [52] 0.862 | [55] 0.818 | [70] 0.909 | [73] 0.81 | [74] 0.837 | [75] 0.782

Cc1nc(C(F)(F)F)ccc1C(=O)Sc1nnc(-c2ccc(C(F)(F)F)nc2C)o1
active: [37] 0.617 | [53] 0.515 | [77] 0.605
inactive: [12] 0.946 | [13] 0.95 | [14] 0.954 | [15] 0.955 | [16] 0.952 | [17] 0.951 | [18] 0.955 | [19] 0.961 | [20] 0.952 | [21] 0.956 | [22] 0.901 | [23] 0.949 | [24] 0.939 | [25] 0.946 | [26] 0.943 | [27] 0.858 | [28] 0.936 | [29] 0.946 | [30] 0.947 | [31] 0.952 | [32] 0.976 | [33] 0.959 | [34] 0.956 | [35] 0.929 | [36] 0.864 | [38] 0.737 | [39] 0.962 | [40] 0.732 | [41] 0.952 | [42] 0.861 | [43] 0.902 | [44] 0.945 | [45] 0.952 | [46] 0.716 | [47] 0.935 | [48] 0.937 | [49] 0.893 | [50] 0.886 | [51] 0.949 | [52] 0.989 | [54] 0.924 | [55] 0.945 | [56] 0.89 | [57] 0.953 | [58] 0.918 | [59] 0.951 | [60] 0.959 | [61] 0.889 | [62] 0.936 | [63] 0.905 | [64] 0.942 | [65] 0.954 | [66] 0.868 | [67] 0.949 | [68] 0.876 | [69] 0.887 | [70] 1.02 | [71] 0.802 | [72] 0.953 | [73] 0.94 | [74] 0.963 | [75] 0.934 | [76] 0.95 | [78] 0.949 | [79] 0.951 | [80] 0.919 | [81] 0.928 | [82] 0.943
